Results: the supplement of paper PMC13380429
Unmarked numbers belong to inactive results.

These molecules were tested on Vero E6 infected with SARS-CoV-2 (assay: inhibition of SARS-CoV-2 cytopathic effect; higher = more antiviral protection, active = above 15). Settings: 1 nM; 48 h.

Compared with `CCOC(=O)C(=O)Nc1cccc(OC)c1C(N)=O`, `COC(=O)C1=C(C)NC(C)=C(C(=O)OC)C1c1ccccc1[N+](=O)[O-]` [nifedipine] is lower in “inhibition of SARS-CoV-2 cytopathic effect” value (from here on “inhibition”): 6.62% for the first, -0.99% for the second.

Compared with `CN(C)C(=O)Oc1ccc[n+](C)c1` [mestinon], `COc1cccc(Nc2c(C(N)=O)cnc3c(C)cc(S(=O)(=O)c4cccc(C(=O)N(C)C)c4)cc23)c1` is lower in “inhibition” value: 4.06% for the first, 1.19% for the second.

Compared with `CC(C[N+](C)(C)C)OC(N)=O` (stereo not given) [bethanechol], `CNC(=O)[C@@H](NC(=O)[C@H](CC(C)C)[C@H](O)C(=O)NO)C(C)(C)C` [marimastat] is higher in “inhibition” value: -5.4% for the first, -4.07% for the second.

First: CC(=O)O[C@]1(C(C)=O)CC[C@H]2[C@@H]3C[C@H](C)C4=CC(=O)CC[C@]4(C)[C@H]3CC[C@@]21C [medroxyprogesterone-acetate]
Second: C#C[C@]1(O)CC[C@H]2[C@@H]3CCC4=C(CCC(=O)C4)[C@H]3CC[C@@]21C [noretynodrel]
The “inhibition” value of the first is higher: 1.02% for the first, 0.57% for the second.

First: O=S(=O)(F)Cc1ccccc1 [phenylmethylsulfonyl-fluoride]
Second: CNC(C)(C)Cc1ccccc1 [mephentermine]
The “inhibition” value of the first is higher: -2.45% for the first, -6.95% for the second.

Compared with `Cc1ccc(S(=O)(=O)n2c(N)nc3ccccc32)cc1`, `O=C(O)CNC(=O)c1c(O)c2ccccc2n(Cc2ccccc2)c1=O` is lower in “inhibition” value: -0.51% for the first, -0.58% for the second.

Going from `CC(C)Oc1ccc(-c2nc(-c3cccc4c3CC[C@@H]4NCCO)no2)cc1C#N` [ozanimod] to `Cc1cccc(C(=O)NCN2CCN(c3ccccc3C#N)CC2)c1`, the “inhibition” value falls from -1.23% to -2.23%.

Going from `O=C(O)c1c(Sc2ccccc2)c2cc(Cl)ccc2n1Cc1ccc(Cl)cc1` to `Cc1ccc(-n2nc(C(C)(C)C)cc2NC(=O)Nc2ccc(OCCN3CCOCC3)c3ccccc23)cc1` [doramapimod], the “inhibition” value falls from 1.19% to -2.22%.

First: Cc1nc(Nc2ncc(C(=O)Nc3c(C)cccc3Cl)s2)cc(N2CCN(CCO)CC2)n1 [dasatinib]
Second: O=c1ccc2ccc(OCCCCN3CCN(c4cccc5sccc45)CC3)cc2[nH]1 [brexpiprazole]
The “inhibition” value of the first is higher: 1.14% for the first, -0.6% for the second.

Compared with `CCCN1CCN(c2ccc(C(=O)NC3(C(=O)NCC#N)CCCCC3)cc2)CC1` [balicatib], `O=C(Nc1ccc(N2CCC(C(=O)N3CCOCC3)CC2)cc1)c1cnc(Oc2ccccc2)nc1` is lower in “inhibition” value: 3.8% for the first, 0.64% for the second.

Compared with `CC(C)(C)C[C@@H]1N[C@@H](C(=O)N[C@H]2CC[C@H](O)CC2)[C@H](c2cccc(Cl)c2F)[C@]12C(=O)Nc1cc(Cl)ccc12`, `COc1cc(C)[nH]c(=O)c1CNC(=O)c1c(C)n([C@H](C)C2CCOCC2)c2ccccc12` is higher in “inhibition” value: -4.12% for the first, -1.12% for the second.

Going from `NCCCC[C@H](NC(=O)[C@@H](Cc1cc(Br)c(O)c(Br)c1)NC(=O)N1CCC(N2Cc3ccccc3NC2=O)CC1)C(=O)N1CCN(c2ccncc2)CC1` to `O=C(O)CCCCC(CCSCc1ccccc1)SCc1ccccc1` (stereo not given), the “inhibition” value rises from 0.88% to 1.25%.

First: CC(C)NC(=O)c1ccc(C#Cc2ccncc2)cn1
Second: C/C=C(/C(=C/C)c1ccc(O)cc1)c1ccc(O)cc1 [dienestrol]
The “inhibition” value of the first is lower: -1% for the first, 2% for the second.

Compared with `O=C(NN1C(=O)[C@@H]2[C@@H]3C=C[C@@H]([C@H]4C[C@@H]34)[C@@H]2C1=O)c1ccc(C(F)(F)F)cc1` [tecovirimat], `N=C(N)c1ccc(-c2ccc(-c3ccc(C(=N)N)cc3)o2)cc1` [furamidine] is lower in “inhibition” value: 1.41% for the first, -2.49% for the second.

Going from `NCCNCCNCCN` [trientine] to `CCCCCCN(CCCCCC)C(=O)Cc1c(-c2ccc(F)cc2)[nH]c2ccccc12`, the “inhibition” value rises from -0.43% to 5.1%.

First: CCC1(C)CC(=O)NC1=O (stereo not given) [ethosuximide]
Second: CC[C@H]1[C@@H](O)[C@@H]2[C@H](CC[C@]3(C)[C@@H]([C@H](C)CCOS(=O)(=O)O)CC[C@@H]23)[C@@]2(C)CC[C@@H](O)C[C@@H]12
The “inhibition” value of the first is lower: -0.56% for the first, 0.86% for the second.

Going from `NC1CCN(c2cccc(Cl)n2)CC1` to `CC(C)Nc1nc2cc(Cl)c(Cl)cc2n1[C@H]1O[C@@H](CO)[C@H](O)[C@@H]1O` [maribavir], the “inhibition” value rises from 0.72% to 2%.

For `N[C@H]1C(O)O[C@H](CO)[C@@H](O)[C@@H]1O` (mixture of isomers) [glucosamine], the “inhibition” value was 3.44%.
